Results from the supplement of paper PMC6555819.

Experiments:
Assay in all cases: PBM binding z-score (relative to random genomic background probes); higher = stronger binding; sequences stand for … in GC…GCGATTGACAGCGTAGAATGAAGG
[1] = test system: PPARg:RXRa DBDmut IVT, anti-RXR (DBD mutation: RXRa K156A/R161A, NR concentration 270 nM, RXRa partner concentration 90 nM)
Summary of the method: (§1)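 The probes on custom Agilent 4×180K protein-binding microarrays were double-stranded, with 34-nt variable regions bearing direct-repeat seeds, single-nucleotide variants, half-site ablations and random human genomic background sequences. Incubation lasted 1 h with ligand-free nuclear receptor dimers in PBS pH 7.4, 2% milk, 0.02% Triton X-100, 1 mM DTT, 0.2 mg/mL BSA and 0.4 mg/ml salmon testes DNA. Antibodies against each partner (one per run) detected bound dimers, and fluorescence scans were regression-normalized. Binding z-scores take the random background probes as reference.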

[2] = test system: PPARg:RXRa IVT, anti-PPARg (NR concentration 270 nM, RXRa partner concentration 90 nM)
Summary of the method: as §1

[3] = test system: PPARg DBDmut:RXRa IVT, anti-PPARg (DBD mutation: PPARg1 K132A/R137A, NR concentration 270 nM, RXRa partner concentration 90 nM)
Summary of the method: as §1

[4] = test system: PPARg DBDmut IVT, anti-PPARg (DBD mutation: PPARg1 K132A/R137A, NR concentration 270 nM)
Summary of the method: as §1

[5] = test system: PPARg homodimer (NR concentration 180 nM)
Summary of the method: as §1

[6] = test system: PXR:RXRa (NR concentration 270 nM, RXRa partner concentration 90 nM)
Summary of the method: as §1

[7] = test system: PXR homodimer (NR concentration 270 nM)
Summary of the method: as §1

[8] = test system: RARa:RXR (NR concentration 270 nM, RXRa partner concentration 90 nM)
Summary of the method: as §1

[9] = test system: RARa homodimer (NR concentration 270 nM)
Summary of the method: as §1

[10] = test system: RARb:RXRa (NR concentration 270 nM, RXRa partner concentration 90 nM)
Summary of the method: as §1

Sequence | PBM binding z-score [1] | PBM binding z-score [2] | PBM binding z-score [3] | PBM binding z-score [4] | PBM binding z-score [5] | PBM binding z-score [6] | PBM binding z-score [7] | PBM binding z-score [8] | PBM binding z-score [9] | PBM binding z-score [10]
CAAACTATGTCACAGAGGTCAAAGTCCGTGCGTA | 5.08 | 5.55 | 0.905 | 0.872 | 3.02 | 5.88 | 3.31 | 5.97 | 1.58 | 4.19
CCTTACGCGTCACTGACAGGTTATAGCATTTGGA | 0.598 | -0.176 | 0.212 | 0.276 | 0.943 | 0.459 | 0.407 | 0.676 | 1.36 | 0.243
TTACTAAGGTGAAAGGTCGTTGATGCACGCCTTG | 4.24 | 5.63 | 1.41 | 1.35 | 2.47 | 4.61 | 0.84 | 6.79 | 0.463 | 3.51
TCTCGGAGGACACGAAGGTCAGATCTTTCCAGAG | 1.59 | 0.717 | -0.994 | -1.02 | 2.07 | 2.44 | 2.3 | 2.16 | 0.52 | 3.35
TCACATAGGTAAAGGTGAAAGTCGAACGATATGA | 2.47 | 2.45 | 0.764 | 0.579 | 1.1 | 1.19 | 0.504 | 1.75 | 1.33 | 2.05
AGACCGAGGGCACGCTGAGTTGATAGCAGAGTAG | 1.14 | 1.33 | -0.432 | -1.3 | 0.2 | 1.52 | -0.245 | 0.998 | -0.487 | 2.61
ATCTCTAGGTAAAGATAGTTCAGTTAATGCAAAT | 2.3 | 1.96 | 0.842 | 0.769 | 1.02 | 1.26 | 0.841 | 0.925 | 1.28 | 0.672
CCTACTGGGCCACGAAAGGTTATTGATTCAGTGA | 5.07 | 5.34 | 0.351 | -0.129 | 0.506 | 1.43 | 0.179 | 1.78 | 0.179 | 1.39
TCATATAGGTAAATGCTAGGTTAAAGTCCGATCT | 3.88 | 2.47 | 1.36 | 1.02 | 1.14 | 0.98 | 0.768 | 1.29 | 1.88 | 0.735
CCTGCTAGGTGAATGGTCAGCTAAAGCAGCTCGC | 3.48 | 2.62 | -0.739 | -1.37 | -0.377 | -0.698 | -0.722 | -0.44 | -1.03 | 1
ACTAGTTGGTCAACTGAGGTCACACACAATTCGG | 2.42 | 3.75 | 1.07 | 0.421 | 2.02 | 6 | 1.2 | 4.59 | 1.19 | 4.1
CCTACTGGGCCAAACAGGTCATTGATGCCGATAA | 4.31 | 3.92 | 0.0161 | -0.301 | 1.42 | 1.37 | 0.801 | 1.71 | 0.102 | 1.68
TAAACAGGGTCAAAGGCCAGAGTACGAATGTCGA | 3.53 | 5.43 | 2.69 | 2.41 | 3.24 | 4.51 | 0.672 | 6.19 | 0.87 | 4.33
AGTCAAAGTTCACAAGGTAACGTAAGATTCAGCT | 0.681 | 3.67 | 1.19 | 0.956 | 3.05 | 4.78 | 2.84 | 4.51 | 2.08 | 4.82
CCTAGTTGGTCAACGTCACACACGCTATAGGTAC | 2.03 | 1.8 | 0.867 | 0.424 | 1.37 | 0.444 | 0.536 | 0.716 | 1.34 | 1.21
TCATATAGGTAAATAGGTGAAAGTCCGTAAGTTA | 5.74 | 6.26 | 1.25 | 1.38 | 1.18 | 1.13 | 0.363 | 1.44 | 1.54 | 0.905
CCTCGGAGGAGAGAAGGTCAGAGCTGTCCGCTTT | -0.223 | -0.125 | -1.3 | -1.71 | 0.917 | 1.24 | -0.114 | 1.74 | -0.103 | 2.35
CGTCCAAGGTGAAAGGTCAGTGAAGAGATGACGG | 2.98 | 5.2 | -0.368 | -0.702 | 3.24 | 4.74 | 0.474 | 6.87 | 1.47 | 4.62
GCGACTGGGGCTTCAGCAGGTTACCATAACTTAA | 0.693 | 0.216 | -0.978 | -1.13 | 0.227 | -0.117 | -0.245 | 0.339 | -0.857 | -0.108
ATATGTAGGTTATCGGGTCATTGAGTTTGCGCAT | 7.71 | 7.5 | 3.11 | 1.9 | 2.89 | 4.55 | 10.5 | 3.82 | 1.41 | 2.86
CGTCCAAGGTCAGAGAGGTCAGTGAATGCCGAGT | 3.16 | 3.45 | 0.28 | -0.412 | 5.38 | 6.23 | 12.3 | 5.74 | 3.8 | 5.21
GCGACAGGGGCAAAGCAGGTTACCATAAGGTTGG | 0.177 | 0.684 | -0.131 | -0.736 | 0.212 | 0.934 | -0.112 | 1.19 | -0.459 | 1.47
CCTAATTGGTCAGGAGGTCACACACCGGATATGA | 1.64 | 3.67 | 0.824 | 0.695 | 3.7 | 4.19 | 1.4 | 4.5 | 2.15 | 3.87
GCTATTAGTTGAAAGGGCAACCGGATGATTCTCG | 0.432 | 0.892 | 0.0968 | -0.308 | 1.33 | 0.775 | 0.0713 | 1.37 | 1.05 | 2.1
